In the library only some 21% were active in any assay of this set; here they are far more common.
CHX counter – affects cycloheximide protein synthesis inhibition readout, counter-screen. cell reporter, cycloheximide protein synthesis inhibition counterscreen. max response, %. 12% of 300,000 active; in the data active means max response mostly above about 13%, no sharp cut-off; inactive means mostly below about 14%; further: read at 38.3 µM for the half of the compounds with a filed dose; 0% is about no effect
Pf growth 96h – inhibits malaria parasite growth, 96 h. P. falciparum luciferase reporter growth, 96 h. Potency, µM (titrated, usually from 28.7 µM), inactives show at the top dose activity change, negative = inhibition, actives largely listed as inhibitors. 6.9% of 320,000 active; further: potency means the concentration at half of the fitted maximal effect; on the % scale 0 is the no-effect control and ±100 the full control effect
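Parasite growth measured via integrated firefly luciferase reporter in P. falciparum. Infected erythrocytes at 2% hematocrit, 0.05% parasitemia final were treated 96 hours at 37 C under 5% CO2, and luminescence was read.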
NS1 inh – blocks influenza NS1 protein function. Potency, µM (doses to about 46.1 µM), for the others: at the top dose activity, positive = more growth. 0.4% of 270,000 active. AID 2326; calls by dose curve; further: potency means the concentration at half of the fitted maximal effect; actives are rising curves; nearly all actives have a fitted effect of over 50% in size
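Compounds were scored for reversing the slow growth caused by influenza A NS1 in S. cerevisiae, measured by optical density at 600 nm. Assay medium contained 2% galactose at pH 6.0; NS1-free yeast of the same strain were the positive control.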
Shiga inhibitor – blocks Shiga toxin action in Vero cells; Vero cells, Shiga toxin protein synthesis inhibition reporter; 9.2% of 290,000 active; AID 2315; inhibition, % at 38.7 µM; in the data active means inhibition mostly above about 28%, no sharp cut-off; inactive means mostly below about 43%; further: 0% is about no effect
Pf growth 48h – P. falciparum growth inhibition at 48 hours (one generation); Potency, µM (top dose mostly 28.7 µM), for inactives: at the top dose activity change, negative = inhibition, actives largely listed as inhibitors; P. falciparum luciferase growth in erythrocytes, 48 h; 5.9% of 310,000 active; further: potency means the concentration at half of the fitted maximal effect; on the % scale 0 is the no-effect control and ±100 the full control effect
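Firefly luciferase activity from engineered P. falciparum reports growth; inhibitors lower the luminescent signal. Cultures contained 2% hematocrit erythrocytes at 0.1% final parasitemia.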
An asterisk follows results filed as active; i = inactive; u = inconclusive; x = no result given; [ ] = dose if it differs, or a comment. Unless noted, the call rests on the fitted dose curve; in most records, active means well fitted inhibition curve with a large enough effect; inconclusive means small, poorly fitted or top-dose-only effect, or another doubt; inactive means no such curve, though single readings can be large or run the other way.

SMILES	CHX counter	Pf growth 96h	NS1 inh	Shiga inhibitor	Pf growth 48h
c1ccc(CNc2ccccn2)cc1	1	258%	2%	-6	0%
CCN(CC)S(=O)(=O)c1ccc(OC)c(NS(=O)(=O)Cc2ccccc2)c1	1	12µM*	13%	-6	-9%
CCOc1[nH]n(-c2ccccc2)c(=O)c1C=NCc1cccnc1	9	19µM*	x	-6	u
COc1cccc(CNC(=O)C2CCCN(c3nc4ccccc4o3)C2)c1 (stereo unspecified)	-2	7%	-55%	9	u
CN(CC(=O)Nc1ccc(Cl)c(C(F)(F)F)c1)C(=O)CCN1C(=O)C2CCCCC2C1=O (stereo unspecified)	x	-11%	x	x	2%
CCOC(=O)c1sc2nc(C)nc(SC(C)C(=O)N(C)c3ccccc3)c2c1C (stereo unspecified)	x	9.3µM*	x	x	12µM*
COCc1nnc(NC(=O)c2cc3ccccc3o2)s1	18*	u	-62%	58*	80%
CCCN(CC1CCCO1)C(=O)c1cc(COc2cccc(OC)c2)on1 (stereo unspecified)	14*	123%	-22%	26	u
CCc1ccc(OCC(=O)Nc2ncn[nH]2)cc1	25*	305%	x	58*	117%
CCOC(=O)Cn1nnnc1C(CC)N(Cc1cccs1)Cc1cc2ccc(OC)cc2[nH]c1=O (stereo unspecified)	8.5*	u	-4%	-19	0%
O=C([O-])[C@@H]1[O][Sb+]([O][Sb+]2[O][C@H]([C@H](O)CO)[C@H](O)[C@H](C(=O)[O-])[O]2)[O][C@H]([C@H](O)CO)[C@@H]1O	-6	x	x	1	x
N/C(=N\OC(=O)/C=C/c1ccccc1)c1ccccc1	35*	5%	-184%	92*	x
COc1ccc(C2C(C#N)=C(C)NC3=C2C(=O)c2ccccc23)cc1 (stereo unspecified)	1	u	0%	-18	-22%
Cc1ccc(C(=O)Nc2ccc3c(c2)OCCO3)cc1	15	0%	-47%	47*	203%
CCCN(CCC)CCCNC(=O)C1CCC(CNS(=O)(=O)c2cccc3nsnc23)CC1 (stereo unspecified)	-1	u	3%	-1	12%
CCn1c(SCc2nc3ccccc3nc2C)nnc1-c1cccs1	-2	-4%	-20%	-3	10µM*
COc1ccc(Oc2nc(Oc3ccc(OC)cc3)nc(Oc3ccc(OC)cc3)n2)cc1	-1	29%	11%	-12	20%
Cc1ccc(-c2nc3cc(NC(=O)C(C)C)ccc3o2)cc1C	83*	-24%	-35%	95*	10%
Cc1ccsc1CN(C)C(=O)CN1C(=O)NC(c2ccccc2)(c2ccccc2)C1=O	x	9.3µM*	x	x	13µM*
Cc1ccc(S(=O)(=O)NCCCCCC(=O)Nc2cccc(C)c2)cc1	-3	12µM*	-36%	-3	-10%
Cc1ccc(-c2nc3sc4c(c3c(=O)n2N)CC(C)(C)OC4)cc1	12	x	1%	15	9%
COc1ccccc1NC(=O)/C=C/c1cc([N+](=O)[O-])ccc1OC(F)F	-5	45%	u	-2	14%
COC(=O)C1=CN(c2cccc(C)c2)C=C(C(=O)OC)C1c1cc(OC)c(O)c([N+](=O)[O-])c1	5	u	24%	-14	8.3µM*
O=C(Nc1nc2c(F)cccc2s1)C1CC1	36*	59%	-26%	54*	56%
COc1cccc(C(=O)Nc2nnc(S(=O)(=O)N(C)Cc3ccc(F)cc3)s2)c1	-1	0%	-17%	13	-20%
SMILES	CHX counter	Pf growth 96h	NS1 inh	Shiga inhibitor	Pf growth 48h
c1ccc(-n2cnc3cc(NCc4ccccn4)ccc32)cc1	59*	u	-1%	82*	58%
Cc1cc(C(=O)Nc2ccc(Cl)cc2)c(C)n1Cc1cccs1	67*	9%	7%	95*	228%
O=C(C1CCCO1)N1CCN(C(=S)Nc2ccc(Cl)cc2Cl)CC1 (stereo unspecified)	-1	u	10%	-7	7%
COC(=O)Nc1nnc(-c2ccccc2Cl)s1	26*	108%	-80%	65*	x
CCc1ccc(C(=O)N2CCC(c3nc4ccccc4s3)CC2)cc1	1	3.3µM*	-37%	-2	13%
Cc1nn(Cc2c(F)cccc2Cl)c(C)c1NC(=O)C1CC1	-2	0%	-3%	3	12%
Brc1ccc(Oc2ncc(CN3CCOCC3)s2)cc1	33*	77%	-22%	41	84%
CCOC(=O)CN(c1cc([N+](=O)[O-])ccc1OC)S(C)(=O)=O	1	i	7%	-17	1%
COc1ccc2nc(N(CCN(C)C)C(=O)c3ccc(C(=O)c4ccccc4)cc3)sc2c1	12	0%	-28%	55	-11%
O=C(COc1ccc([N+](=O)[O-])cc1Cl)N(C1CCCCC1)C1CCS(=O)(=O)C1 (stereo unspecified)	x	-14%	x	x	5%
C=CCNC(=S)Nc1ccccc1-c1nnc2n1CCCCC2	-3	-30%	-6%	-18	-8%
C/C=C/c1ccc(OCC(O)CNCCc2ccc(OC)cc2)c(OC)c1 (stereo unspecified)	-2	u	0%	-3	u
CC1CC(NC(=O)N(C)C)N(C)C(=O)N1 (stereo unspecified)	-3	10%	-7%	-9	7%
O=C(O)C1CCCN1c1ncnc2c1oc1ccccc12 (stereo unspecified)	43*	x	-6%	49*	48%
O=C1CN(C(=O)CSc2nc3cc(Cl)ccc3c(=O)n2Cc2ccccc2)c2ccccc2N1	-3	u	u	-18	3.3µM*
COc1ccc(N(C)S(=O)(=O)c2cccc(C(=O)NCc3ccc(C)cc3)c2)cc1	x	5.9µM*	x	x	-11%
CCc1nc(SCC(=O)Nc2cc(C)ccc2OC)c2c(C)c(C)sc2n1	-4	27%	2%	-12	-20%
CCOC(=O)C1CCN(CC(O)COC(CC)c2ccccc2)CC1 (stereo unspecified)	-5	8%	-12%	-7	22%
COc1cccc(Nc2nnc(SCN3C(=O)c4ccccc4C3=O)s2)c1	6	140%	2%	3	63%
Cc1cc(C)n(CC(=O)NCc2ccccc2)c(=O)c1C#N	-1	u	-1%	-1	-16%
O=C(CNS(=O)(=O)c1cccs1)NCCc1ccc(Cl)cc1	1	13µM*	-4%	-4	6%
COc1ccc(/C=C/c2nc(C)c(-c3ccccc3)c(=O)[nH]2)cc1OC	-4	-99%	-26%	-9	u
Cc1c(C(=O)Nc2ccc3c(c2)OCCO3)oc2ccc(Br)cc12	x	203%	x	x	189%

Bioassay records as filed in PubChem BioAssay.
